According to PubChem BioAssay (NCATS):
Results filed as inconclusive are left out. Activity calls are given as the source filed them. The call rests on the fitted dose curve; in most records, active means well fitted curve in the direction sought with a large enough effect; inconclusive means small, poorly fitted or top-dose-only effect, or another doubt; inactive means no such curve, though single readings can be large; an effect the other way counts as inactive or inconclusive.

molecular target: Rap guanine nucleotide exchange factor 3 (Homo sapiens) (UniProt O95398); test: Confirmatory qHTS for antagonist of cAMP-regulated guanine nucleotide exchange factor 3 (EPAC1) (AID 1645880); settings: EPAC1 Rap1B-BODIPY-GDP exchange, fluorescence; activity, negative = inhibition: at 115 µM (top of the series); further: nearly all actives have a fitted effect of over 55% in size;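 on activity, negative = inhibition: plate controls were DMSO only for no effect and full effect of the ATA control for full effect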
Method in brief: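 Nucleotide exchange uses 100 nM EPAC1, 250 nM RAP1B-BODIPY-GDP and 50 uM GDP, with compounds in a concentration-titration series. After 5 min at room temperature, fluorescence (480 nm ex/540 nm em) is read every 5 min for 30 min. Data are normalized to control ATA and DMSO.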
Potency means the concentration at half of the fitted maximal effect.

Sequence of Rap guanine nucleotide exchange factor 3 (Homo sapiens) (O95398 whole entry, looked up): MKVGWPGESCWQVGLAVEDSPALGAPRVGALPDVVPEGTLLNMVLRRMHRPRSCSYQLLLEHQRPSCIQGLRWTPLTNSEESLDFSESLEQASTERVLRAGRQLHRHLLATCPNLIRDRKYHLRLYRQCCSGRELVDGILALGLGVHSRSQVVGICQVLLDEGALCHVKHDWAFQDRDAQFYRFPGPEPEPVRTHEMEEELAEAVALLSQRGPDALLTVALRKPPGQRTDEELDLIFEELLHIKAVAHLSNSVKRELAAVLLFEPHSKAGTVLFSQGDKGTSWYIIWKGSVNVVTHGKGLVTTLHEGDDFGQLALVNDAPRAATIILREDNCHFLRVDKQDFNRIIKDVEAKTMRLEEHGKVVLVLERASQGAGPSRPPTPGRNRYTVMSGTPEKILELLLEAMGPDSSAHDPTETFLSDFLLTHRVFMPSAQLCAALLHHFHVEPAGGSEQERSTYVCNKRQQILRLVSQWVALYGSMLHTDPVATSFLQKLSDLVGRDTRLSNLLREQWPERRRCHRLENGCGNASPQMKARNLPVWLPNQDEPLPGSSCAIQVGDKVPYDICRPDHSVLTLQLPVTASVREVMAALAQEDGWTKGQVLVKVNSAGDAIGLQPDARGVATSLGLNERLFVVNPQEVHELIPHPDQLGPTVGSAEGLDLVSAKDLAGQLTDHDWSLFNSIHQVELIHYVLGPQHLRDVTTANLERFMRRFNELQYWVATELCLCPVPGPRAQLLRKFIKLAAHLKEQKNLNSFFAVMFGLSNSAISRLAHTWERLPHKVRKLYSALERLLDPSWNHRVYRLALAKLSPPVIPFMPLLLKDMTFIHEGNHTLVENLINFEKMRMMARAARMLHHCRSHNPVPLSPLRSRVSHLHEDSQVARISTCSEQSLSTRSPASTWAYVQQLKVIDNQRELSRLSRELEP

| SMILES | activity, negative = inhibition | Potency |
| --- | --- | --- |
| COc1ccc(/C(O)=C/c2nc3ccccc3n(-c3ccccc3)c2=O)cc1 | 99% (inactive) | – |
| COc1ccccc1C(=O)NNC(=O)CCCN1C(=O)/C(=C/c2cccs2)SC1=S | -4.78% (inactive) | – |
| CNC(=O)N(C1=NCC(C)(C)S1)c1ccc(F)c(Cl)c1 | -23.8% (inactive) | – |
| Nc1ccccc1Oc1ccc2ccccc2c1 | -20.7% (inactive) | – |
| COc1ccc(OC)c(NC(=S)N2c3ccccc3CC2C)c1 (stereo not given) | -11.5% (inactive) | – |
| O=C(COc1cccc(OC(F)F)c1)Nc1ccc(SC(F)F)cc1 | -29.5% (inactive) | – |
| Cc1ccc(S(=O)(=O)C2(C(=O)Nc3ccc(Br)cc3)CC2)cc1 | -21.1% (inactive) | – |
| Oc1c(C(c2ccccc2)N2CCN(c3ccccc3)CC2)sc2nc(-c3ccco3)nn12 (stereo not given) | -45.2% (inactive) | – |
| COc1ccc(Cl)cc1NC(=O)CN(C)C(C)C(=O)NC(=O)NC1CCCCC1 (stereo not given) | -26.3% (inactive) | – |
| CCOC(=O)/C(C#N)=C/c1ccc(N2CCN(Cc3ccccc3)CC2)cc1 | 84.8% (inactive) | – |
| CN1CCS/C1=C\C=C1/SC(=S)N(CC(=O)O)C1=O | -10.3% (inactive) | – |
| CC(/C=C/c1ccc(N(C)C)cc1)=N\N=C1\NC(=O)CC(C(=O)Nc2ccccc2)S1 (stereo not given) | -12.6% (inactive) | – |
| Cc1ccc2cccc(OC(=O)c3c(F)cccc3Cl)c2n1 | -10.5% (inactive) | – |
| CCN(CC)c1ccc2cc(C(N)=O)c(=N)oc2c1 | 81.9% (inactive) | – |
| O=C(N/N=C/c1cc(Cl)cc([N+](=O)[O-])c1O)NC12CC3CC(CC(C3)C1)C2 | – | 10.7 µM (active) |
| COC(=O)CC(NC(=S)NC(=O)c1ccccc1)c1ccc(Br)cc1 (stereo not given) | -23.9% (inactive) | – |
| CN(C)c1ccc(C2C=C(c3ccc(Cl)cc3OC(F)F)Nc3ncnn32)cc1 (stereo not given) | 113% (inactive) | – |
| Cc1ccc(NC(=O)c2sc3nc(-c4cc5ccccc5oc4=O)[nH]c(=O)c3c2C)c(C)c1 | 34.3% (inactive) | – |
| CCOC(=O)C1=C(C)N=c2s/c(=C\c3cccn3C)c(=O)n2C1c1cccc(OC)c1OC (stereo not given) | 2.61% (inactive) | – |
| O=c1[nH]c2ccccc2nc1/C=C(\O)c1cccs1 | 15.7% (inactive) | – |

| SMILES | activity, negative = inhibition | Potency |
| --- | --- | --- |
| O=C1/C(=C/C=C/c2ccccc2)Oc2c1ccc(O)c2CN1CCN(CCO)CC1 | -21.6% (inactive) | – |
| Cc1cccc(-n2c(N)c(-c3nc4ccccc4n3C)c3nc4ccccc4nc32)c1 | -20.8% (inactive) | – |
| COC(=O)c1ccc2nc(-c3ccccc3)c(Cc3cccc(F)c3)n2c1 | -17.6% (inactive) | – |
| COc1ccc(-c2ncccc2OC(=O)C23CC4CC(CC(C4)C2)C3)cc1OC | -17.2% (inactive) | – |
| N=C1SC(c2ccccc2)C(=O)N1c1ncc(Cc2ccccc2Cl)s1 (stereo not given) | -18.2% (inactive) | – |
| CCOc1ccccc1Oc1nc(C)nc2c1oc1ccccc12 | -17.6% (inactive) | – |
| Cn1cc(/C=C2\SC(=S)N(NC(=O)c3ccccc3Cl)C2=O)c2ccccc21 | 16.6% (inactive) | – |
| O=C(O)c1ccccc1NS(=O)(=O)c1ccc(NN=Cc2cccc(Cl)c2)c([N+](=O)[O-])c1 | – | 75.7 µM (active) |
| O=S1(=O)NC(c2ccccc2)CC(CC2CCCCC2)O1 (stereo not given) | -24.9% (inactive) | – |
| CN(C)c1ccc(C(=O)/C=C/c2ccc(Br)cc2)cc1 | -18.8% (inactive) | – |
| C=CCN1C(=O)c2cccc3c(N4CCCCC4)ccc(c23)C1=O | 88.7% (inactive) | – |
| O=S(=O)(NCC(c1ccco1)N1CCc2ccccc21)c1ccccc1 (stereo not given) | -24.2% (inactive) | – |
| CCOC(=O)C1CCCN(c2c(C(=O)c3ccccc3)cnc3ccc(OC)cc23)C1 (stereo not given) | -20.6% (inactive) | – |
| CC(NC(=O)/C(C#N)=C/c1ccc(N2CCOCC2)cc1)c1ccccc1 (stereo not given) | -15.1% (inactive) | – |
| Cc1cccc(C(C)C)c1-n1nnnc1-c1ccccc1 | -18.7% (inactive) | – |
| O=C(NN=Cc1c(O)ccc2ccccc12)c1ccncc1 | 0.0258% (inactive) | – |
| COc1ccc(C(=O)/C=C/c2ccc(N(C)C)cc2)c(OC)c1 | 28.1% (inactive) | – |
| O=C1c2cccc3c(N4CCCCC4)ccc(c23)C(=O)N1c1ccccc1O | -16.3% (inactive) | – |
| Nc1c(C(=O)C2CC2)sc2nc(-c3cccs3)cc(C(F)(F)F)c12 | 215% (inactive) | – |
| COC(=O)c1cc2oc(C)cc2n1Cc1cc(C)ccc1C | -37.4% (inactive) | – |

molecular target: Rap guanine nucleotide exchange factor 4 (Homo sapiens) (UniProt Q8WZA2); test: Confirmatory qHTS for agonist of cAMP-regulated guanine nucleotide exchange factor 4 (EPAC2) (AID 1645884); settings: EPAC2 GEF activity, Rap1B-BODIPY-GDP fluorescence; series mostly up to 154 µM; activation: at the top concentration;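 further: nucleotide exchange releases bodipy-GDP from Rap1 and this lowers its fluorescence; nearly all actives have a fitted effect of over 65% in size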; on activation: on the % scale 0 is the no-effect control and ±100 the full control effect
Sequence (Q8WZA2 whole entry, looked up): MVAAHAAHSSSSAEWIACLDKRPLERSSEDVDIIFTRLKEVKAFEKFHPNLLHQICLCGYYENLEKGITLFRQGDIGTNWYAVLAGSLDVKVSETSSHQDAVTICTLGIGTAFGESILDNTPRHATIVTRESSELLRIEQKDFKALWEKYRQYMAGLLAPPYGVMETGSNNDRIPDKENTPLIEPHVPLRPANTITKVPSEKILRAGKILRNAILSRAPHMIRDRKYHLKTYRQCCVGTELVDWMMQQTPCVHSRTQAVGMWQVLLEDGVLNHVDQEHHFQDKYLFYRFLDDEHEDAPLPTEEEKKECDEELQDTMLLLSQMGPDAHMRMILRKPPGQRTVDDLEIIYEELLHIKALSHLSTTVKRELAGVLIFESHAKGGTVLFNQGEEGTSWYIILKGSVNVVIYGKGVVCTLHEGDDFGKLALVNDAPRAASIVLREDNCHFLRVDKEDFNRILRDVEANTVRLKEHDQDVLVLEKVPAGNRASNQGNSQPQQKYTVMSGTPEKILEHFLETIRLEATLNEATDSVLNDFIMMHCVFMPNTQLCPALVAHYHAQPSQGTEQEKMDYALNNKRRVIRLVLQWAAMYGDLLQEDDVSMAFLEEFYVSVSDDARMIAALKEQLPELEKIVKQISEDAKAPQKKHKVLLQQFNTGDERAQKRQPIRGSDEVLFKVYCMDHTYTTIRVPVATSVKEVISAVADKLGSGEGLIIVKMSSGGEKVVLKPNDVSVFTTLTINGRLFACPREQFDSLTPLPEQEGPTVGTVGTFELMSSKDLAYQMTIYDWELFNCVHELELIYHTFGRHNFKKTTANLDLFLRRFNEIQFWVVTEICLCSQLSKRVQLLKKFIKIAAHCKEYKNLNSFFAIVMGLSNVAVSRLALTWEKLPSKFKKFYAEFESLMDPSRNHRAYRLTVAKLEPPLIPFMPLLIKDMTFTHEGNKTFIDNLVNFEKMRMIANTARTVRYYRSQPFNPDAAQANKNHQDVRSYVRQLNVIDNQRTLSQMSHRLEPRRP

| SMILES | Potency | activation |
| --- | --- | --- |
| COc1ccc(/C(O)=C/c2nc3ccccc3n(-c3ccccc3)c2=O)cc1 | 100 µM (active) | – |
| COc1ccccc1C(=O)NNC(=O)CCCN1C(=O)/C(=C/c2cccs2)SC1=S | – | 1.7% [at 17.1 µM, percent relative to cAMP agonist control] (inactive) |
| CNC(=O)N(C1=NCC(C)(C)S1)c1ccc(F)c(Cl)c1 | – | 18.9% (inactive) |
| Nc1ccccc1Oc1ccc2ccccc2c1 | – | 14.4% (inactive) |
| COc1ccc(OC)c(NC(=S)N2c3ccccc3CC2C)c1 (stereo not given) | – | 12.4% [at 17.1 µM, percent relative to cAMP agonist control] (inactive) |
| O=C(COc1cccc(OC(F)F)c1)Nc1ccc(SC(F)F)cc1 | – | 9.08% [at 17.1 µM, percent relative to cAMP agonist control] (inactive) |
| Cc1ccc(S(=O)(=O)C2(C(=O)Nc3ccc(Br)cc3)CC2)cc1 | – | 6.34% [at 17.1 µM, percent relative to cAMP agonist control] (inactive) |
| Oc1c(C(c2ccccc2)N2CCN(c3ccccc3)CC2)sc2nc(-c3ccco3)nn12 (stereo not given) | – | 16.9% [at 83.8 µM, percent relative to cAMP agonist control] (inactive) |
| COc1ccc(Cl)cc1NC(=O)CN(C)C(C)C(=O)NC(=O)NC1CCCCC1 (stereo not given) | – | 28.7% (inactive) |
| CCOC(=O)/C(C#N)=C/c1ccc(N2CCN(Cc3ccccc3)CC2)cc1 | – | 10.3% [at 17.1 µM, percent relative to cAMP agonist control] (inactive) |
| CN1CCS/C1=C\C=C1/SC(=S)N(CC(=O)O)C1=O | 79.4 µM (active) | – |
| CC(/C=C/c1ccc(N(C)C)cc1)=N\N=C1\NC(=O)CC(C(=O)Nc2ccccc2)S1 (stereo not given) | – | 10% [at 17.1 µM, percent relative to cAMP agonist control] (inactive) |
| Cc1ccc2cccc(OC(=O)c3c(F)cccc3Cl)c2n1 | – | 14.5% (inactive) |
| CCN(CC)c1ccc2cc(C(N)=O)c(=N)oc2c1 | – | 2.03% [at 17.1 µM, percent relative to cAMP agonist control] (inactive) |
| O=C(N/N=C/c1cc(Cl)cc([N+](=O)[O-])c1O)NC12CC3CC(CC(C3)C1)C2 | – | -23.3% (inactive) |
| COC(=O)CC(NC(=S)NC(=O)c1ccccc1)c1ccc(Br)cc1 (stereo not given) | – | 13% (inactive) |
| CN(C)c1ccc(C2C=C(c3ccc(Cl)cc3OC(F)F)Nc3ncnn32)cc1 (stereo not given) | – | 4.39% [at 17.1 µM, percent relative to cAMP agonist control] (inactive) |
| Cc1ccc(NC(=O)c2sc3nc(-c4cc5ccccc5oc4=O)[nH]c(=O)c3c2C)c(C)c1 | – | -7.8% [at 83.8 µM, percent relative to cAMP agonist control] (inactive) |
| CCOC(=O)C1=C(C)N=c2s/c(=C\c3cccn3C)c(=O)n2C1c1cccc(OC)c1OC (stereo not given) | – | 19.2% [at 17.1 µM, percent relative to cAMP agonist control] (inactive) |
| O=c1[nH]c2ccccc2nc1/C=C(\O)c1cccs1 | – | 1.73% [at 17.1 µM, percent relative to cAMP agonist control] (inactive) |

| SMILES | Potency | activation |
| --- | --- | --- |
| O=C1/C(=C/C=C/c2ccccc2)Oc2c1ccc(O)c2CN1CCN(CCO)CC1 | – | 17.5% [at 17.1 µM, percent relative to cAMP agonist control] (inactive) |
| Cc1cccc(-n2c(N)c(-c3nc4ccccc4n3C)c3nc4ccccc4nc32)c1 | – | 17.4% [at 17.1 µM, percent relative to cAMP agonist control] (inactive) |
| COC(=O)c1ccc2nc(-c3ccccc3)c(Cc3cccc(F)c3)n2c1 | – | 4.96% [at 17.1 µM, percent relative to cAMP agonist control] (inactive) |
| COc1ccc(-c2ncccc2OC(=O)C23CC4CC(CC(C4)C2)C3)cc1OC | – | 1.83% [at 17.1 µM, percent relative to cAMP agonist control] (inactive) |
| N=C1SC(c2ccccc2)C(=O)N1c1ncc(Cc2ccccc2Cl)s1 (stereo not given) | – | 49.1% (inactive) |
| CCOc1ccccc1Oc1nc(C)nc2c1oc1ccccc12 | – | -1.07% [at 83.8 µM, percent relative to cAMP agonist control] (inactive) |
| Cn1cc(/C=C2\SC(=S)N(NC(=O)c3ccccc3Cl)C2=O)c2ccccc21 | 100 µM (active) | – |
| O=C(O)c1ccccc1NS(=O)(=O)c1ccc(NN=Cc2cccc(Cl)c2)c([N+](=O)[O-])c1 | – | 0% (inactive) |
| O=S1(=O)NC(c2ccccc2)CC(CC2CCCCC2)O1 (stereo not given) | – | 26.6% [at 17.1 µM, percent relative to cAMP agonist control] (inactive) |
| CN(C)c1ccc(C(=O)/C=C/c2ccc(Br)cc2)cc1 | 112 µM (active) | – |
| C=CCN1C(=O)c2cccc3c(N4CCCCC4)ccc(c23)C1=O | 112 µM (active) | – |
| O=S(=O)(NCC(c1ccco1)N1CCc2ccccc21)c1ccccc1 (stereo not given) | – | 5.38% [at 17.1 µM, percent relative to cAMP agonist control] (inactive) |
| CCOC(=O)C1CCCN(c2c(C(=O)c3ccccc3)cnc3ccc(OC)cc23)C1 (stereo not given) | – | 6.11% [at 17.1 µM, percent relative to cAMP agonist control] (inactive) |
| CC(NC(=O)/C(C#N)=C/c1ccc(N2CCOCC2)cc1)c1ccccc1 (stereo not given) | 112 µM (active) | – |
| Cc1cccc(C(C)C)c1-n1nnnc1-c1ccccc1 | – | 6.22% [at 17.1 µM, percent relative to cAMP agonist control] (inactive) |
| O=C(NN=Cc1c(O)ccc2ccccc12)c1ccncc1 | – | 6.24% [at 17.1 µM, percent relative to cAMP agonist control] (inactive) |
| COc1ccc(C(=O)/C=C/c2ccc(N(C)C)cc2)c(OC)c1 | – | 0% (inactive) |
| O=C1c2cccc3c(N4CCCCC4)ccc(c23)C(=O)N1c1ccccc1O | – | 13.2% [at 17.1 µM, percent relative to cAMP agonist control] (inactive) |
| Nc1c(C(=O)C2CC2)sc2nc(-c3cccs3)cc(C(F)(F)F)c12 | 100 µM (active) | – |
| COC(=O)c1cc2oc(C)cc2n1Cc1cc(C)ccc1C | – | 16.4% [at 83.8 µM, percent relative to cAMP agonist control] (inactive) |
